Screens deposited in PubChem by several laboratories.
Sampled rows, rich in hits. Any-hit rate of the full collection: about 1.8%.
BaF3 parental = counter-screen for JAK2V617F inhibitors: parental Ba/F3 viability inhibitors. inhibition, % at 5.6 µM. actives 1.1% (n = 220,000). CellTiter-Glo ATP luminescence;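 active = inhibition above a per-campaign cutoff, the mean inhibition of all tested compounds plus 3 SD, cut at about 27% in these data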;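 also: 0% = DMSO wells and 100% = JAK Inhibitor I control wells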
IEC-6 cytotox = kills IEC-6 intestinal cells in KLF5 counter-screen. IEC-6 cytotoxicity, luminescence viability. inhibition, % at 5 µM. actives 0.78% (n = 290,000); in the data active = inhibition above about 22%;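 also: 0% = plate median of test compound wells and 100% = cytotoxic reference compound wells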
Ba/F3 V617F tox = loss of viability in JAK2V617F-driven Ba/F3 cells | Ba/F3 EpoR-JAK2V617F viability, ATP luminescence | inhibition, % at 5.6 µM | actives 1.1% (n = 220,000);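 active = inhibition above the campaign mean plus 3 SD over all tested compounds, cut at about 24% in these data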;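 also: cytokine-independent growth of Ba/F3 cells driven by EpoR plus mutant JAK2; 0% = DMSO-treated cells and 100% = JAK inhibitor I control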
KLF5 inh = inhibitors of KLF5 expression. actives 0.23% (n = 290,000). inhibition, % at 5 µM. DLD-1 KLF5 promoter-luciferase reporter, luminescence;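 active = inhibition above a per-plate limit of that plate's mean compound inhibition plus 3 SD, cut at about 60% in these data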;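 also: 0% = DMSO wells and 100% = LY294002 at 200 µM; higher means less KLF5 promoter-driven luciferase light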
APP 5UTR inh = APP translation inhibition; SH-SY5Y APP 5'UTR-luciferase reporter, luminescence; inhibition, % at 2 µM; actives 0.82% (n = 190,000); AID 1285;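 active = inhibition above a set limit, derived from the sample mean plus 3 SD, cut at about 45% in these data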
An asterisk follows results filed as active; · = no result given.

SMILES | BaF3 parental | IEC-6 cytotox | Ba/F3 V617F tox | KLF5 inh | APP 5UTR inh
COc1ccc(-c2cc(C(=O)NN)[nH]n2)cc1 | -1 | -1 | -3 | -48 | 84*
COC(=O)[C@@H](NCc1cccc(CN([C@H](C(=O)OC)C(C)C)S(C)(=O)=O)c1)C(C)C | · | -6 | · | -3 | ·
Cc1ccc(NC(=O)c2ccccc2)cc1 | 4 | -8 | 0 | -127 | -97
Cc1ccc2c(C)nc(NC3=NCN(C(C)C)CN3)nc2c1 | 31* | 0 | 10 | -31 | -3
CCOCCCNC(=S)N1CCC(C(=O)c2ccc3c(c2)OCCO3)CC1 | -1 | -2 | -1 | -8 | -6
Cc1nn(C)c(Oc2cccc(C(F)(F)F)c2)c1C=O | 8 | 6 | 4 | -13 | -11
O=C(O)c1ccccc1C(=O)N1CC=C(c2ccccc2)CC1 | 38* | -2 | 16 | -35 | 4
COCCCn1c(SCc2nc3ccccc3c(=O)[nH]2)nc2ccccc2c1=O | 4 | 6 | 2 | -23 | 8
CCNC(=S)NNC(=O)c1cccn(Cc2ccc(Cl)cc2Cl)c1=O | 6 | -8 | -2 | -18 | -6
COC(=O)C(C)NS(=O)(=O)c1ccc(NC(C)=O)cc1 (stereo unspecified) | 5 | 26* | 5 | 1 | -21
CC(C)Oc1ccc(/C(O)=C2/C(=O)C(=O)N(CCN3CCNCC3)C2c2cccc([N+](=O)[O-])c2)cc1 (stereo unspecified) | · | -5 | · | -28 | ·
Cc1nonc1OCCn1c([N+](=O)[O-])cnc1C | 4 | -6 | 0 | 6 | -14
C#CC[N+]1(CC#Cc2ccccc2)CCCC1 | 45* | 6 | 40* | -11 | -14
CCn1c(SC)nnc1-c1sc2cc(Cl)ccc2c1Cl | 40* | 0 | 2 | -33 | -5
COc1ccc(/C=C(/NC(=O)c2ccccc2)C(=O)N2CCOCC2)cc1OC | · | -4 | · | 7 | ·
O=C(Nc1cccc(C(=O)N2CCCCC2)c1)c1ccccc1Br | · | -5 | · | -13 | ·
CCC(=O)Nc1nc(-c2ccccc2)nc(SC)c1C(C)=O | 2 | 4 | -1 | -19 | 25
CC(NC(=O)c1cc(COc2ccc3ncccc3c2)on1)c1ccc(F)cc1 (stereo unspecified) | 36* | 7 | 31* | -26 | ·
CCCCCCCCSc1nnc(/N=C/N(C)C)s1 | 2 | -5 | -6 | -19 | ·
CC1CCC/C(=N/Nc2ccc([N+](=O)[O-])cc2[N+](=O)[O-])C1 (stereo unspecified) | 6 | -2 | 0 | -30 | 79*
CCOc1cc(/C=N/NC(N)=S)cc(Br)c1OCc1ccccc1C | 28* | 3 | 11 | 11 | -19
O=c1oc2ccc(Cl)cc2nc1/C=C(\O)c1cccs1 | 38* | 0 | 36* | -56 | ·
CCN1CCCC1Cn1cnc2c([nH]c3ccc(OC)cc32)c1=O (stereo unspecified) | 3 | 0 | -3 | -11 | ·
CC(C)Oc1ccc(CCN=C(N)N=C(N)N)cc1Cl | 36* | 1 | 6 | 13 | -12
COc1ccc(CO[C@@H]2O[C@H](CO)[C@@H](O)[C@H](O)[C@H]2NC(C)=O)cc1OC | · | 0 | · | -8 | ·
SMILES | BaF3 parental | IEC-6 cytotox | Ba/F3 V617F tox | KLF5 inh | APP 5UTR inh
C#CC[N+]1(CC#Cc2cccc3ccccc23)CCOCC1 | 50* | 1 | 81* | -16 | -13
O=C(Nc1nc(-c2ccccc2)cs1)Nc1ccc(F)cc1F | 4 | -1 | -1 | -33 | -11
COc1ccccc1NS(=O)(=O)c1cc(-c2cnc(C3CC3)o2)ccc1C | · | 20 | · | 24 | ·
Cc1cc(C2=NNC(=NC3CC3)SC2)c(C)n1Cc1ccco1 | -2 | -2 | -5 | -15 | 47*
CCOc1cc(C=O)ccc1OS(=O)(=O)c1ccc(NC(C)=O)cc1 | 3 | 4 | -3 | 4 | 21
CN(C)CCN(C(=O)CCS(=O)(=O)c1ccccc1)c1nc2c(F)cccc2s1 | · | 3 | · | -18 | ·
CCOC(=O)c1c(C)[nH]c(C(=O)N/N=C\c2ccccc2O)c1C | 1 | 8 | 0 | -23 | 67*
CCSC1=C(C#N)C(c2ccc(C)s2)CC(=O)N1 (stereo unspecified) | 0 | -1 | -2 | -3 | -2
N#C/C(=C/c1ccc(N2CCOCC2)o1)c1ccc(Cl)cc1 | 56* | -3 | 47* | -9 | -10
CC(=O)Nc1ccc(C(=O)Nc2nc(-c3ccccn3)cs2)cc1 | 11 | 4 | 2 | -30 | -1
Cn1cc(/C=N/n2cnc3scc(-c4ccccc4)c3c2=O)c2ccccc21 | 5 | 1 | 2 | -27 | 92*
CCOC(=O)C1CCN(c2ccc([N+](=O)[O-])c(C(C)=O)c2)CC1 | 0 | -1 | -2 | -22 | -2
COc1ccc2nc(SCC(=O)N3CC(=O)Nc4ccccc43)c(C#N)cc2c1 | 3 | 2 | 0 | -17 | 60*
COc1cc(/C=N/NC(N)=S)cc(Br)c1OCc1ccccc1F | 53* | 9 | 65* | -20 | -20
NCCCC[C@@H]1NC(=O)c2cc([N+](=O)[O-])cc(I)c2SC[C@@H](C(N)=O)NC(=O)[C@H](Cc2ccc(O)cc2)NC1=O | 8 | 2 | 4 | 3 | -9
Cc1c(C(=O)C(=O)N2CCN(Cc3ccc4c(c3)OCO4)CC2)c2ccccc2n1C | · | -1 | · | -17 | ·
COc1ccc(CCNc2c(C)c(C)nc3ncnn23)cc1 | 58* | 19 | 51* | 12 | 5
CCOc1ccc(NC(=S)Nc2ccccc2C2CC2)cc1 | 81* | -1 | 1 | -35 | -6
COc1ccc(/C=C/C(=O)OC2CCCCC2CN(C)C)cc1 (stereo unspecified) | 5 | 14 | 1 | -15 | ·
O=C(c1ccncc1)N(Cc1cc2ccccc2[nH]c1=O)C1CCCCC1 | 29* | 8 | 40* | 22 | 12
CCN1/C(=C/c2ccc3cc(C)ccc3[n+]2C)Sc2ccc3sccc3c21 | 62* | 16 | 78* | -12 | 20
CC[n+]1c(C)cc2c(sc3ccccc32)c1C | 71* | 0 | 88* | -37 | 4
CC1CCCCN1C(=O)CCn1c(=S)oc2ccccc21 (stereo unspecified) | 50* | -3 | 16 | 2 | ·
Cc1cc(C)cc(NC(=O)/C=C/c2ccc([N+](=O)[O-])s2)c1 | 50* | 4 | 1 | 2 | 53*
CCCc1cnc(N2CCN(C(=O)c3ccccc3)CC2)nc1 | · | 2 | · | -45 | ·
C=CCOc1ccccc1CN1CCCN(C)CC1 | · | 7 | · | 0 | ·
C/C(=N\NC(=O)c1cc(-c2cccs2)nc2ccccc12)c1ccccn1 | 7 | 2 | 4 | -1 | 71*
COC(=O)C(c1ccccc1)C(C(=O)OC)c1ccccc1 (stereo unspecified) | · | -12 | · | -21 | ·
